An excerpt weighted towards active compounds, which were near 19% of everything screened.
TDP1 cell CPT – growth inhibition of DT40 Tdp1-/-;hTDP1 cells with camptothecin (screen for TDP1 inhibitors). chicken DT40 Tdp1-/-;hTDP1 cells + 20 nM CPT, ATP luminescence, 48 h. Potency, µM (doses to about 46.2 µM), for the others: at the top dose activity change, negative = growth inhibition, usual class: inhibitors. 420,000 tested, 12% active. AID 686979; further: potency means the concentration at half of the fitted maximal effect; nearly all actives have a fitted effect of over 55% in size
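Chicken DT40 Tdp1-/- cells complemented with human TDP1, 400 cells/well, exposed to compounds plus 20 nM camptothecin for at least 48 h at 37 C; viability read as ATP content by CellTiter-Glo luminescence.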
DT40 TDP1 no CPT – qHTS for Inhibitors of human tyrosyl-DNA phosphodiesterase 1 (TDP1): qHTS in cells in absence of CPT; DT40 Tdp1-/- hTDP1 cells, no CPT, ATP luminescence, 48 h; Potency, µM (titrated, usually from 46.2 µM), for the others: at the highest dose activity change, negative = growth inhibition, actives largely listed as inhibitors; 420,000 tested, 15% active; AID 686978, 2013; further: potency means the concentration at half of the fitted maximal effect; nearly all actives have a fitted effect of over 55% in size
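Chicken DT40 Tdp1-/- cells stably complemented with human TDP1 were seeded at 400 cells/well with DMSO in place of 20 nM camptothecin. After compound pinning, cells grew at least 48 hr at 37 °C; viability read by CellTiter-Glo luminescence.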
HT1080 IDH1KD tx – kills HT-1080 cells with IDH1 knockdown. Potency, µM (series often up to 46.1 µM), for the others: top-dose activity, negative = toxicity, usual class: cytotoxic. HT-1080 IDH1 knockdown viability, ATP luminescence, 48 h. AID 686971. 360,000 tested, 2% active;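 further: potency means the concentration at half of the fitted maximal effect; 0% = DMSO wells and -100% = cell-free medium wells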
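Knockdown cells (IDH1KD HT-1080) received compounds 2 h after plating at 750 cells/well and were kept 48 h at 37 °C in 5% FBS RPMI. A CellTiter-Glo luminescence read gave % activity for curve fitting.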
HT1080-NT tox – kills 2HG-producing HT-1080-NT fibrosarcoma cells; Potency, µM (highest dose often 46.1 µM), inactives show at the top dose activity, negative = less viability, actives largely listed as cytotoxic; 360,000 tested, 1.6% active; HT-1080-NT fibrosarcoma viability, CellTiter-Glo ATP luminescence, 48 h;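 further: NT is the 2HG producing partner of a matched IDH1 knockdown line; potency means the concentration at half of the fitted maximal effect; 0% = DMSO-treated cells and -100% = media-only wells without cells; nearly all actives have a fitted effect of over 55% in size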
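Viability of the 2HG-overproducing fibrosarcoma line after 48 hours of compound exposure at 37 degrees C was determined by luminescence with CellTiter-Glo, and concentration-effect curves were then fitted and categorized.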
IL1B secr inh – inhibitors of inflammasome signaling (IL-1 beta secretion) | activity change, % at 57.5 µM | 360,000 tested, 4.7% active | THP-1 LPS/ATP IL-1B secretion, AlphaLISA, 16 h; stronger effect = lower value; in the data active means activity change below about -50%; inconclusive means mostly about -30% to -49%
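THP-1 cells pretreated 1 hr with compounds (up to 57.5 uM final), then stimulated with LPS (250 ng/mL final) plus ATP (1.25 mM final); secreted IL-1B measured by AlphaLISA after 16 hr, decreased signal indicating inhibition.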
uPA generation – cell surface uPA generation inhibition; Potency, µM (highest dose often 38.3 µM), for inactives: at the highest dose activity change, negative = inhibition, usual class: inhibitors; cell surface uPA generation assay, qHTS; 330,000 tested, 0.31% active; active means well fitted inhibition curve with a large enough effect; inconclusive means small, poorly fitted or top-dose-only effect; inactive means no such curve, though single readings can be large or run the other way; tested in mouse RAW 264.7 cells; further: potency means the concentration at half of the fitted maximal effect; nearly all actives have a fitted effect of over 55% in size
Numbers without * were called inactive; i = inactive; ? = inconclusive; . = no result shown. Unless noted, the call rests on the fitted dose curve; in most records, active means well fitted curve in the direction sought with a large enough effect; inconclusive means small, poorly fitted or top-dose-only effect, or another doubt; inactive means no such curve, though single readings can be large; an effect the other way counts as inactive or inconclusive. Unless noted, on the % scale 0 is the no-effect control and ±100 the full control effect.

SMILES	TDP1 cell CPT	DT40 TDP1 no CPT	HT1080 IDH1KD tx	HT1080-NT tox	IL1B secr inh	uPA generation
Cc1cc(C)c2sc(N3CCN(C(=O)c4ccc(N(C)C)cc4)CC3)nc2c1	?	15µM*	.	.	.	.
Cc1nn(C(=O)c2c(F)cccc2F)c(C)c1S(=O)(=O)N1CCCCCC1	-2%	-10%	.	.	.	.
CN1CCN(C(=O)C2=NOC3(C2)C(=O)Nc2ccccc23)CC1 (configuration not stated)	-8%	0%	22%	3%	23	.
COc1cc(/C=C/C(=O)Nc2nnc(CC(C)C)s2)cc(OC)c1OC	?	?	-10%	-6%	7	-1%
O=C(CCN1C(=O)C2C3C=CC(C4CC34)C2C1=O)Nc1ccc(Cl)cc1O (configuration not stated)	-3%	?	-2%	-11%	5	?
O=C(c1ccc(N2CCN(S(=O)(=O)c3ccccc3)CC2)c([N+](=O)[O-])c1)N1CCOCC1	?	21µM*	-4%	0%	4	-6%
CCOC(=O)Cn1nnc(-c2cc(OC)c(OC)c(OC)c2)n1	-2%	0%	22%	23%	?	1%
COc1ccccc1Nc1cc(C)nc(Nc2ccccc2OC)n1	21µM*	23µM*	1%	1%	-14	3%
COc1ccc(CCN2CC(C(=O)N3CCN(C(C)=O)CC3)CCC2=O)cc1 (configuration not stated)	-21%	-7%	-6%	-15%	i	-6%
COc1ccc(CCNC(=S)Nc2ccc(S(=O)(=O)Nc3ncccn3)cc2)cc1OC	9%	15%	7%	16%	-15	5%
O=C(Nc1ccc2oc(-c3ccccc3)nc2c1)c1ccc2c(c1)OCCO2	23µM*	16µM*	?	?	-24	.
OC(CN1CCOCC1)c1ccc(F)cc1 (configuration not stated)	5%	-6%	-3%	3%	-10	-11%
O=C(CNc1cccc(S(=O)(=O)N2CCOCC2)c1)Nc1cccc(Br)c1	?	?	-7%	-6%	-3	0%
COc1ccc(C2CC(c3ccccc3)=NN2C(=O)COC(=O)C2CC2)cc1 (configuration not stated)	-6%	?	11%	1%	-14	-3%
O=C(NCc1cccs1)c1ccc([N+](=O)[O-])cc1Cl	-5%	-17%	19%	2%	-8	-2%
CN(CC(=O)NCCCc1ccccc1)Cc1ccc(Br)cc1	?	?	-4%	?	-8	3%
O=S(=O)(c1ccc(SCc2ccc(Cl)cc2)nc1)N1CCCC1	?	15µM*	1%	-16%	-3	-18%
Cn1c(=O)c2c(nc(NCc3ccccc3)n2Cc2ccc(Cl)c(Cl)c2)n(C)c1=O	8.2µM*	7.3µM*	.	.	.	.
CC(NS(=O)(=O)c1cccc(Cl)c1F)[C@H](O)c1ccccc1 (some centres not stated)	-18%	-21%	4%	8%	28	.
CCOc1ccc(C(=O)Nc2nnc(S(=O)(=O)Nc3ccccc3)s2)cc1	5%	?	.	.	.	.
C#CCOCCOCCOCCNc1nc(N2CCN(C(=O)CCCCCCCCCCNC(=O)[C@H](CCCCN)n3cc(CCO)nn3)CC2)nc(N2CCN(C(=O)CCCCCCCCCCNC(=O)[C@H](CCCCN)n3cc(CCO)nn3)CC2)n1	?	?	-2%	-6%	-55*	-10%
COc1ccc(CNC(=O)COC(=O)c2ccccc2C(=O)c2ccccc2)cc1	?	8.2µM*	-3%	5%	11	-11%
CCCNC(=O)c1ccc2nc(-c3ccccc3)c(-c3ccccc3)nc2c1	?	23µM*	5%	8%	?	5%
Cc1ccc(S(=O)(=O)CCC(=O)c2cccc([N+](=O)[O-])c2)cc1	2.1µM*	2.6µM*	6.5µM*	?	-98*	-11%
Cc1cccc(OCC(=O)Nc2ccccc2OCc2cc(=O)n3cc(C)ccc3n2)c1	13µM*	?	.	.	.	.
SMILES	TDP1 cell CPT	DT40 TDP1 no CPT	HT1080 IDH1KD tx	HT1080-NT tox	IL1B secr inh	uPA generation
Cc1ccc(S(=O)(=O)NC(CC(C)C)C(=O)N2CCN(C/C=C/c3ccccc3)CC2)cc1 (configuration not stated)	16µM*	16µM*	-1%	-12%	-16	14%
Cc1cccc(NC(=O)CNC(=O)[C@H]2O[C@@H](n3ccc(=O)[nH]c3=O)[C@H](O)[C@@H]2O)c1C	-4%	-19%	11%	26%	10	.
NC(=O)c1ccc(/C(N)=N/S(=O)(=O)c2cc(C(F)(F)F)cc(C(F)(F)F)c2)cc1	-1%	?	-7%	-4%	0	3%
CCCCN(CCCC)S(=O)(=O)c1ccc(N2CCCC2=O)c([N+](=O)[O-])c1	?	21µM*	-16%	1%	15	4%
O=C(Cc1ccccc1[N+](=O)[O-])NCC(O)c1ccc2c(c1)OCO2 (configuration not stated)	-4%	-12%	2%	2%	7	15%
O=C(Nc1ccc(F)cc1F)C1CCCN(c2ncnc3c2nc2n3CCCCC2)C1 (configuration not stated)	13µM*	15µM*	-11%	-23%	-55*	1%
Cc1ccc(-c2nnc(SCCC(=O)Nc3ccccc3)n2C)cc1	-24%	-16%	.	.	.	.
O=C1Nc2ccc(I)cc2C1=Cc1cc(Br)c(O)c(Br)c1	10µM*	11µM*	.	.	.	.
Cc1ccc(C(C)(C)C)cc1S(=O)(=O)Nc1ncnc2sccc12	-1%	1%	2%	1%	59	-4%
Cc1cc(C(=O)N2CCC2(C)C(=O)O)nn1C(C)(C)C (configuration not stated)	-1%	-1%	-2%	24%	4	.
COc1ccc(OC)c(/C=N/NC(=O)c2cc3c(OC)cc(OC)cc3[nH]2)c1	?	?	?	?	?	8%
CCOc1ccc(C(=O)N(Cc2cc(OC)c(OC)c(OC)c2)c2ccccn2)cc1	15µM*	21µM*	.	.	.	.
O=C(N/N=C/c1ccc(OC(=O)c2ccccc2)cc1)c1cccnc1	-14%	-28%	?	-24%	30	-6%
CN(C)c1nc(NNC(=O)c2ccccc2)nc(N(C)C)n1	0%	0%	0%	13%	-7	10%
CCOC(=O)c1c(NC(=O)c2ccccc2C)sc2c1CCCC2	-21%	?	.	.	.	.
CC(=O)c1ccc(N2CCN(C(=O)c3cccc(Oc4ccccc4)c3)CC2)cc1	16µM*	18µM*	-22%	-25%	1	0%
CCC1(C2CCN(Cc3c(C)[nH]c4ccccc34)CC2)NC(=O)N(Cc2ccc3c(c2)OCO3)C1=O (configuration not stated)	23µM*	16µM*	.	.	.	.
Cc1ccc(NC(=O)CSc2ccc(C(N)=O)cc2[N+](=O)[O-])cc1C	10µM*	16µM*	-13%	-5%	24	-2%
CC1(C)OC(=O)C2=C(CC(CCc3ccccc3)OC2c2ccccc2)O1 (configuration not stated)	13µM*	21µM*	2%	-3%	26	.
